This note sets out measurements from article PMC7862700, “An all-to-all approach to the identification of sequence-specific readers for epigenetic DNA modifications on cytosine”.

Test in all cases: DAPPL (digital affinity profiling via proximity ligation, sequencing); 10 mM Tris-HCl pH 7.5, 50 mM NaCl, 1 mM DTT, 4% glycerol, room temperature, 30 min; GST-TFs on glutathione beads, 16-mer random dsDNA library, 0.1% formaldehyde crosslink after washing; high values mean tight binding
What all share (settings): protein: recombinant; tags: N-terminal GST; dsDNA, one strand shown

The target of test [1] is T1, FLI1 (Homo sapiens, UniProt Q01543 1-452).
T1 sequence: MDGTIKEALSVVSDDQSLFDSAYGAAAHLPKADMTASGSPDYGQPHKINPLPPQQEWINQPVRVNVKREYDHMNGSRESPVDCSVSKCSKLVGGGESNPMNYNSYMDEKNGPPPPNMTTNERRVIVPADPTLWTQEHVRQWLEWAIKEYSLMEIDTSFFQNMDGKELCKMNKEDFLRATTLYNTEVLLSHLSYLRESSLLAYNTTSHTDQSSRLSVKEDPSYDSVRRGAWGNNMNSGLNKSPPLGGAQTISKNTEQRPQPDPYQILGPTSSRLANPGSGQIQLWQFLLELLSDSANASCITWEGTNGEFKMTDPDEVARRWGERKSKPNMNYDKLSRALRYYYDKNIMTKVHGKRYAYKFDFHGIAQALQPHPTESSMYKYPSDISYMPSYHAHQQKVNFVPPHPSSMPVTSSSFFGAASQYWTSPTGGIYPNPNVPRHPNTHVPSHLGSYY
The essentials:
(§1)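 Each value of binding signal is a hexamer's read frequency for a factor divided by the same hexamer's frequency in the tag-only sample. Barcoded, bead-captured GST fusions of human transcription factors made in yeast were pooled with that sample and incubated with 200 nmole of a random double-stranded 16-mer DNA library in Tris/NaCl/DTT/glycerol buffer at room temperature for 30 min. Washing, 0.1% formaldehyde crosslinking, proximity ligation, PCR and Illumina NextSeq500 sequencing followed.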

Test [2] concerns the target T2, ELK1 (Homo sapiens, UniProt P19419 1-428).
T2 sequence: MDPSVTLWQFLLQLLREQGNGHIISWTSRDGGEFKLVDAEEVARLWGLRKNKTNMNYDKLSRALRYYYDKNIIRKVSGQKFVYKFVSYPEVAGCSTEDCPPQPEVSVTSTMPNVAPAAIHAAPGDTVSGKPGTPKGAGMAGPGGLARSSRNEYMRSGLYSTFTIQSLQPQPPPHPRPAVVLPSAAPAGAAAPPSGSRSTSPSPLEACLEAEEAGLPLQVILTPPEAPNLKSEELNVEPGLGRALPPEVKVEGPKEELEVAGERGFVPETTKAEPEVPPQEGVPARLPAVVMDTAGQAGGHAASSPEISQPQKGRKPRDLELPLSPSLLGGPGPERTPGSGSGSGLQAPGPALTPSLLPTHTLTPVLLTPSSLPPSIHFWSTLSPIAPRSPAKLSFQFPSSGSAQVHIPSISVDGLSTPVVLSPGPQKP
Summed up: as §1

The target in test [3] is T3, GABPA (Homo sapiens, UniProt Q06546 1-454).
T3 sequence: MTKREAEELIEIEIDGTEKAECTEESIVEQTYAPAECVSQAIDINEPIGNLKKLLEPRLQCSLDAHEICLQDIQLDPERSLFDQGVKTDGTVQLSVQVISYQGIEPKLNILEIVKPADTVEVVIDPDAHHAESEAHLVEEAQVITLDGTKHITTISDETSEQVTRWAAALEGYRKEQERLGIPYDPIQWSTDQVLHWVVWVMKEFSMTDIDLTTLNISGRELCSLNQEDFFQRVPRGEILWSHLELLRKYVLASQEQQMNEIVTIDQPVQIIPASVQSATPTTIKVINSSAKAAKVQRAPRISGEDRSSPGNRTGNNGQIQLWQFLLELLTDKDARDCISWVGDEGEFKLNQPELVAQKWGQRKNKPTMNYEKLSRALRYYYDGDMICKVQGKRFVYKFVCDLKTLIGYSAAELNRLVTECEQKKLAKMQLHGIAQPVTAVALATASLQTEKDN
Summed up: as §1

In test [4] the target is T4, ERG (Homo sapiens, UniProt P11308 1-479).
T4 sequence: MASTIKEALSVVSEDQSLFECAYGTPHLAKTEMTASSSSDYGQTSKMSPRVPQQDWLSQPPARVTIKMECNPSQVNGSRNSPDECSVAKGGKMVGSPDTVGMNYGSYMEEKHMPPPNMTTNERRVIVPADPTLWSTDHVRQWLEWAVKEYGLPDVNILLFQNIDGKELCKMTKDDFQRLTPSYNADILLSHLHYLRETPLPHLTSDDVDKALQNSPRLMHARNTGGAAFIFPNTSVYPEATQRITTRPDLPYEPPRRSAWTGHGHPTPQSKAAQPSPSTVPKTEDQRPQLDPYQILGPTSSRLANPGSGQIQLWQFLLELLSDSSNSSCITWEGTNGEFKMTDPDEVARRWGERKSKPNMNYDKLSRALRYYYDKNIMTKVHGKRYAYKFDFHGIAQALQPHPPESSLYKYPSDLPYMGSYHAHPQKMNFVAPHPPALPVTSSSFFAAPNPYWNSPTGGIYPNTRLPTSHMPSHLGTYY
The essentials: as §1

For test [5], the target named is ELF1 (Homo sapiens, UniProt P32519 1-619). The essentials:
as §1

The target in test [6] is T5, EHF (Homo sapiens, UniProt Q9NZC4 1-300).
T5 sequence: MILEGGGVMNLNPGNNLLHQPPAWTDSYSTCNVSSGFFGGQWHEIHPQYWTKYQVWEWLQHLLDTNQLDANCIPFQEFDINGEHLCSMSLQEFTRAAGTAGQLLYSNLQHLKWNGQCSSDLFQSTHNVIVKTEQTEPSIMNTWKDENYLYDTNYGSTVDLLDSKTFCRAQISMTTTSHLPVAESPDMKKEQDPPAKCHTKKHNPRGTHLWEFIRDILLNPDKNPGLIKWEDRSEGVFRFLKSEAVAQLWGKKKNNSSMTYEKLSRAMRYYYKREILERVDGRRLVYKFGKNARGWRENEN
Summed up:
as §1

The target of test [7] is SPI1 (Homo sapiens, UniProt P17947 1-270). The essentials:
as §1

Test [8] concerns the target SPIB (Homo sapiens, UniProt Q01892 1-262). Summed up:
as §1

Test [9] has as its target T6, ELK3 (Homo sapiens, UniProt P41970 1-407).
T6 sequence: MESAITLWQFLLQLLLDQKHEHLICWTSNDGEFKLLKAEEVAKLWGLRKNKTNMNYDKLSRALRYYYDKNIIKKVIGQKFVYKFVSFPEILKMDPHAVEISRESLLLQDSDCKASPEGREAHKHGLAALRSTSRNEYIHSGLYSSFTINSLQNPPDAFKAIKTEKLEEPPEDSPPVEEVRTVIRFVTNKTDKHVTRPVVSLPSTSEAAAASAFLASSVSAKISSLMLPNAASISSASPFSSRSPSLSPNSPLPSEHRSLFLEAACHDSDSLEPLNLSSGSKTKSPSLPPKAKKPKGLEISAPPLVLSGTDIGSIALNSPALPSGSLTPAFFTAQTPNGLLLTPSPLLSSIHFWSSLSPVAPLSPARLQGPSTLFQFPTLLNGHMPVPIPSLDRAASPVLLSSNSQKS
Summed up: as §1

The target of test [10] is ETV5 (Homo sapiens, UniProt P41161 1-510). The essentials: as §1
Test [11] deals with T7, SPIC (Homo sapiens, UniProt Q8N5J4 1-248).
T7 sequence: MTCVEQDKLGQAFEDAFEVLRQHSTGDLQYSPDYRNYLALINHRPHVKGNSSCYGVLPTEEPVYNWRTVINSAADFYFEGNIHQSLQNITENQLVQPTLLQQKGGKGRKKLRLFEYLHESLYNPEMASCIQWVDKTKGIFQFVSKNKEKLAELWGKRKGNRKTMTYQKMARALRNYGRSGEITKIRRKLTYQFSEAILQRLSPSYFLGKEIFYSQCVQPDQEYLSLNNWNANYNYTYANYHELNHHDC
Summed up: as §1

For test [12], the target named is ELF4 (Homo sapiens, UniProt Q99607 1-663). Summed up:
as §1

The target of test [13] is T8, ELK4 (Homo sapiens, UniProt P28324-2 1-405).
T8 sequence: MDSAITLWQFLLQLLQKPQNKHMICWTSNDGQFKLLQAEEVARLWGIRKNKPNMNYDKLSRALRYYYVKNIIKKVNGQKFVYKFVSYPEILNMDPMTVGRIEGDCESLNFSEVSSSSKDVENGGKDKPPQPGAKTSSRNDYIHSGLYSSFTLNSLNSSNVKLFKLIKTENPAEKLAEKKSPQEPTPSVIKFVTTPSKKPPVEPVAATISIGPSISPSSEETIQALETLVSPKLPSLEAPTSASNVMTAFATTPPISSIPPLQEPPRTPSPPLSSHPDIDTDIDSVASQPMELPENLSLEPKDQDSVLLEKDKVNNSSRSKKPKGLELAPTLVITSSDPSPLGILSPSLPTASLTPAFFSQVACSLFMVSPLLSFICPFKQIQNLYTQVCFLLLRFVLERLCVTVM
Summed up: as §1

The target of test [14] is T9, ETV2 (Homo sapiens, UniProt O00321 1-342).
T9 sequence: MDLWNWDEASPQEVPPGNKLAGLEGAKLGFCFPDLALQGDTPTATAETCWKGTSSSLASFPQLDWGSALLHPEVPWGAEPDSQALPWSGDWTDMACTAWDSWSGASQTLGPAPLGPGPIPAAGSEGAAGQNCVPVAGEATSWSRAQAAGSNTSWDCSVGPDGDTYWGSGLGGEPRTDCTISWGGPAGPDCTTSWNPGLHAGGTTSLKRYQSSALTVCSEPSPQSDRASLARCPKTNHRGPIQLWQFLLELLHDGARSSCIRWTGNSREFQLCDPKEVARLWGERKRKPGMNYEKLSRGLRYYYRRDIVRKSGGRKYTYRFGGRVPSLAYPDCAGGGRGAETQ
The essentials:
as §1

For test [15], the target named is T10, ELF3 (Homo sapiens, UniProt P78545 1-371).
T10 sequence: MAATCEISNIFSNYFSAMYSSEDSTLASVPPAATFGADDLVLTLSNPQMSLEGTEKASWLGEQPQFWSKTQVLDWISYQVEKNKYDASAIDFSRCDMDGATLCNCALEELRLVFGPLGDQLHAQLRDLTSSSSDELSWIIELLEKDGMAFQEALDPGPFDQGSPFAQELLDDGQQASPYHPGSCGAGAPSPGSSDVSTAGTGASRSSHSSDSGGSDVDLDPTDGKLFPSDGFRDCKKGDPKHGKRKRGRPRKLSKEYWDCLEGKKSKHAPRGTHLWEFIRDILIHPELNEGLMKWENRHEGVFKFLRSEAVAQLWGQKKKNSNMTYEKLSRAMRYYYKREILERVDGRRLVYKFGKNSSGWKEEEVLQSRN
The essentials:
as §1

Test [16] deals with ETV1 (Homo sapiens, UniProt P50549 1-477). Summed up:
as §1

Test [17] concerns the target T11, FEV (Homo sapiens, UniProt Q99581 1-238).
T11 sequence: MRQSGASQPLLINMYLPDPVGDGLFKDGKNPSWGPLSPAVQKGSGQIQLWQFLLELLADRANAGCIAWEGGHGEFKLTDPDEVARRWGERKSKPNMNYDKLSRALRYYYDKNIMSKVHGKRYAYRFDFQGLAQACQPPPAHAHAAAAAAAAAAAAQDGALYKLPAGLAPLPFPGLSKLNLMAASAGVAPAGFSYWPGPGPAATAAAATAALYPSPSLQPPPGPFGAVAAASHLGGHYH
The essentials:
as §1

Sequence of ELF4 (Q99607 whole entry): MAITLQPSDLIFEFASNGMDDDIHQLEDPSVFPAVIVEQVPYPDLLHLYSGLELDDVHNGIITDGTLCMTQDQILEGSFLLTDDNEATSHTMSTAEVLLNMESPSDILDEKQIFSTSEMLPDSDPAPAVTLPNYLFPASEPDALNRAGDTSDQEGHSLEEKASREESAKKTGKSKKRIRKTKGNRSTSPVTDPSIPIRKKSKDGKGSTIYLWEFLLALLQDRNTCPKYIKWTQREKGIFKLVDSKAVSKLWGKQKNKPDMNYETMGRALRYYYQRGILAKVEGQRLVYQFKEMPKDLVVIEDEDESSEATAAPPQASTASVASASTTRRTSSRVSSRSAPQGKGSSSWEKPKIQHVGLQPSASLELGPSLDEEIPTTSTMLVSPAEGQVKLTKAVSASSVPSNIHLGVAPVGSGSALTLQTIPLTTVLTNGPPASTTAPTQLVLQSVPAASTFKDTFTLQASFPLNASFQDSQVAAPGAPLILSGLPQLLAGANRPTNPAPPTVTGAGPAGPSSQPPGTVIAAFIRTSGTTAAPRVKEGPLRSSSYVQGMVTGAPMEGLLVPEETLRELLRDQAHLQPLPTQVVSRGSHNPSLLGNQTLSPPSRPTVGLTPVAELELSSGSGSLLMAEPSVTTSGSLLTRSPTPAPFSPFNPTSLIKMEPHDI
Sequence of ELF1 (P32519 whole entry): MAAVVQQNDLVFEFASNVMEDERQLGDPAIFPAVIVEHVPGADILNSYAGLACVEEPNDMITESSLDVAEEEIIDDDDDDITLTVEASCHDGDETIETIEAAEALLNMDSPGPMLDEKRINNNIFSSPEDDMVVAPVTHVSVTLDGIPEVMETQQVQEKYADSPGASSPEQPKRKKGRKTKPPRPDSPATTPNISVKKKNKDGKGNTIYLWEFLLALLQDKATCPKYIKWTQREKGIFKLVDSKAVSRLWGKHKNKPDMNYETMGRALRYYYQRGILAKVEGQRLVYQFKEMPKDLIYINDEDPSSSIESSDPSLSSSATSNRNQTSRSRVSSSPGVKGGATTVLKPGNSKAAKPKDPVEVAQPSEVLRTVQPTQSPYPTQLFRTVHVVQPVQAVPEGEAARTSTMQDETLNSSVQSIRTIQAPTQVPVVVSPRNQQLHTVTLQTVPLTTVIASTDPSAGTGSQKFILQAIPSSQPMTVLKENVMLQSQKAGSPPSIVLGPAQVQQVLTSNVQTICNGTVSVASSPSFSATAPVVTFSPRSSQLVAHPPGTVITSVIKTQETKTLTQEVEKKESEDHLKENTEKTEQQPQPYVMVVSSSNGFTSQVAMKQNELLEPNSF
Sequence of ETV5 (P41161 whole entry): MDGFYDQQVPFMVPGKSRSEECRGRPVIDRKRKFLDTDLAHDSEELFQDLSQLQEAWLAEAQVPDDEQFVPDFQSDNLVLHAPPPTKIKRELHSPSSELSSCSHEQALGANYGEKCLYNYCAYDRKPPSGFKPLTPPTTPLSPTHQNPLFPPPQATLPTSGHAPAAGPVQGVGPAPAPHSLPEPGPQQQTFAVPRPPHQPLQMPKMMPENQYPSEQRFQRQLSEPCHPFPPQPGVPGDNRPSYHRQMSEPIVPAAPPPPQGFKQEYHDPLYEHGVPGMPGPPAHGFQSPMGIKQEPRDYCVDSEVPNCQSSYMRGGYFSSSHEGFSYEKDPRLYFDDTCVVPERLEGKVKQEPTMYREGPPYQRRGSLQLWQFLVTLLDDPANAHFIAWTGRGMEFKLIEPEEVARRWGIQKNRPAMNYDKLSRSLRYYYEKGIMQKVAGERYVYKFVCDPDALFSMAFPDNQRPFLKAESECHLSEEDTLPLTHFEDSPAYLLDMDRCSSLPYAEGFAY
Sequence of SPIB (Q01892 whole entry): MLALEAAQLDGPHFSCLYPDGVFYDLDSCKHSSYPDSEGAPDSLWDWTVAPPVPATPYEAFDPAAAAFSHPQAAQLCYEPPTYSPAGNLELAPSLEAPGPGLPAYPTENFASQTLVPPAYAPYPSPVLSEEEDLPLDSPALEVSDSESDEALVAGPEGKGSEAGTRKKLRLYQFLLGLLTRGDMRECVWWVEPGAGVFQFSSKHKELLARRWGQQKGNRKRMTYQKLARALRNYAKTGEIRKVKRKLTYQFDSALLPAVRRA
Sequence of ETV1 (P50549 whole entry): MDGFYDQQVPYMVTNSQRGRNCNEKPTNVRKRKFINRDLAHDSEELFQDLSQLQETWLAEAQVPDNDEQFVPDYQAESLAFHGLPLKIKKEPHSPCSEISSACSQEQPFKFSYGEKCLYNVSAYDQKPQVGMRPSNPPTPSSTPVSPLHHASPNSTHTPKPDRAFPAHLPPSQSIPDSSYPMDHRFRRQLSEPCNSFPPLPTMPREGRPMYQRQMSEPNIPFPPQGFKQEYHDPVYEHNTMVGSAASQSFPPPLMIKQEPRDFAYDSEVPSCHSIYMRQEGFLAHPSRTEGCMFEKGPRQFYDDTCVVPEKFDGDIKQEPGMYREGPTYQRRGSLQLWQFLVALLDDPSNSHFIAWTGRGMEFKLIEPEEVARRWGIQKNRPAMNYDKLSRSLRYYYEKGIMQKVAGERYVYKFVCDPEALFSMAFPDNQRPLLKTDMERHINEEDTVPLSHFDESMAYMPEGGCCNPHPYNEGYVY

Consider TTGCGT, for which the binding signal is 1.05 fold enrichment (6-mer frequency, TF over GST control) in test [1]; 1.14 fold enrichment (6-mer frequency, TF over GST control) in test [2]; 1.12 fold enrichment (6-mer frequency, TF over GST control) in test [3]; 1.03 fold enrichment (6-mer frequency, TF over GST control) in test [4]; 1.11 fold enrichment (6-mer frequency, TF over GST control) in test [5]; 1.01 fold enrichment (6-mer frequency, TF over GST control) in [6]. Moreover, the binding signal is 1.11 fold enrichment (6-mer frequency, TF over GST control) in test [7]; 1.11 fold enrichment (6-mer frequency, TF over GST control) in test [8]; 1.13 fold enrichment (6-mer frequency, TF over GST control) in test [9]; 1.1 fold enrichment (6-mer frequency, TF over GST control) in [10]; 1.1 fold enrichment (6-mer frequency, TF over GST control) in [11]; 1.08 fold enrichment (6-mer frequency, TF over GST control) in test [12]. The binding signal in test [13] is 1.12 fold enrichment (6-mer frequency, TF over GST control); in test [14] it was 1.33 fold enrichment (6-mer frequency, TF over GST control); in test [15] it was 1.16 fold enrichment (6-mer frequency, TF over GST control); in [16], 1.12 fold enrichment (6-mer frequency, TF over GST control).

For the sequence GTTTCA, the binding signal in test [1] was 1.34 fold enrichment (6-mer frequency, TF over GST control); in test [2], 1.27 fold enrichment (6-mer frequency, TF over GST control); in [3], 1.35 fold enrichment (6-mer frequency, TF over GST control); in test [4], 1.3 fold enrichment (6-mer frequency, TF over GST control); in [5], 1.4 fold enrichment (6-mer frequency, TF over GST control); in test [6] it was 1.3 fold enrichment (6-mer frequency, TF over GST control). For the same sequence, the binding signal is 1.32 fold enrichment (6-mer frequency, TF over GST control) in [7]; 1.24 fold enrichment (6-mer frequency, TF over GST control) in [8]; 1.44 fold enrichment (6-mer frequency, TF over GST control) in test [9]; 1.31 fold enrichment (6-mer frequency, TF over GST control) in test [17]; 1.26 fold enrichment (6-mer frequency, TF over GST control) in test [10]; 1.06 fold enrichment (6-mer frequency, TF over GST control) in test [11]. Moreover, the binding signal in test [12] was 1.33 fold enrichment (6-mer frequency, TF over GST control); in [13] it was 1.28 fold enrichment (6-mer frequency, TF over GST control); in test [14] it was 1.15 fold enrichment (6-mer frequency, TF over GST control); in [15], 1.28 fold enrichment (6-mer frequency, TF over GST control); in [16], 1.43 fold enrichment (6-mer frequency, TF over GST control).
